# ChEMBL document CHEMBL2218924, “A broad activity screen in support of a chemogenomic map for kinase signalling research and drug discovery” (Biochem J, 2013)
# Legend:
# [1] = biological target: Calcium/calmodulin-dependent protein kinase type 1 (Homo sapiens) (UniProt Q14012); settings: at 1 µM
# [2] = biological target: Calcium/calmodulin-dependent protein kinase type 1 (Homo sapiens) (UniProt Q14012); settings: at 10 µM
# [3] = biological target: Calcium/calmodulin-dependent protein kinase type II subunit beta (Homo sapiens) (UniProt Q13554); settings: at 1 µM
# Calcium/calmodulin-dependent protein kinase type II subunit beta (Homo sapiens), sequence (Q13554 whole entry): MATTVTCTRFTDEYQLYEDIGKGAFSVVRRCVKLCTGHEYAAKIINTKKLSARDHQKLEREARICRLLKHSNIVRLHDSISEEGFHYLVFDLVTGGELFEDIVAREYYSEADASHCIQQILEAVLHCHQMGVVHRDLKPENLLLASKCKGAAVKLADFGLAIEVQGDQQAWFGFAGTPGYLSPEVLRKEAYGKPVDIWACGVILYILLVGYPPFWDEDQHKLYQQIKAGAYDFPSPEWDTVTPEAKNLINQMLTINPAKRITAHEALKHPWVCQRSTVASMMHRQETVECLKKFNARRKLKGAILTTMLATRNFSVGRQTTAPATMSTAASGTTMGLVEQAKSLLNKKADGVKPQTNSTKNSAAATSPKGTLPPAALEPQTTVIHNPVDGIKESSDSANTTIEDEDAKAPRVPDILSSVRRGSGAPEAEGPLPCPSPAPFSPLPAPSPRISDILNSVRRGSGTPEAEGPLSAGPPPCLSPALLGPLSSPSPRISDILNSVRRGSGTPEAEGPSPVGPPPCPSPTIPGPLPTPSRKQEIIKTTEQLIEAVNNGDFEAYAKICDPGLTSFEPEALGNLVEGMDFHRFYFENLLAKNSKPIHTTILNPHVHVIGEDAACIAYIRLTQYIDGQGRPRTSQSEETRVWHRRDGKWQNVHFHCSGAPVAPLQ
# [4] = biological target: Calcium/calmodulin-dependent protein kinase type II subunit beta (Homo sapiens) (UniProt Q13554); settings: at 10 µM
# [5] = biological target: Calcium/calmodulin-dependent protein kinase type II subunit gamma (Homo sapiens) (UniProt Q13555); settings: at 1 µM
# Calcium/calmodulin-dependent protein kinase type II subunit gamma (Homo sapiens), sequence (Q13555 whole entry): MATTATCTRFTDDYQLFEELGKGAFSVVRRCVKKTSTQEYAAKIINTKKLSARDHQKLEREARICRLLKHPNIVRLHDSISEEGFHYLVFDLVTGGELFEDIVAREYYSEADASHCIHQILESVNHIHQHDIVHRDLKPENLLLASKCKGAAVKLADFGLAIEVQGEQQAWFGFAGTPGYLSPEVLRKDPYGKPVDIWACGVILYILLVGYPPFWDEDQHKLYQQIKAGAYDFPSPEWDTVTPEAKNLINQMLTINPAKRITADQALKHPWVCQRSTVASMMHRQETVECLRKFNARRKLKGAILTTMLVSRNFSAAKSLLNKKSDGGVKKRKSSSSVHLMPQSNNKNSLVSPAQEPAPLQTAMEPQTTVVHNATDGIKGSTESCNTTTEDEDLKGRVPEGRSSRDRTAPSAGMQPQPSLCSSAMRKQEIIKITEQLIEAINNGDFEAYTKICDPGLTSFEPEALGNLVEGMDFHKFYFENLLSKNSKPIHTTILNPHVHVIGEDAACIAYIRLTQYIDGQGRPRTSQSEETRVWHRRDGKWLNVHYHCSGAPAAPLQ
# [6] = biological target: Calcium/calmodulin-dependent protein kinase type II subunit gamma (Homo sapiens) (UniProt Q13555); settings: at 10 µM
# [7] = biological target: Calcium/calmodulin-dependent protein kinase type II subunit delta (Homo sapiens) (UniProt Q13557); settings: at 1 µM
# Calcium/calmodulin-dependent protein kinase type II subunit delta (Homo sapiens), sequence (Q13557 whole entry): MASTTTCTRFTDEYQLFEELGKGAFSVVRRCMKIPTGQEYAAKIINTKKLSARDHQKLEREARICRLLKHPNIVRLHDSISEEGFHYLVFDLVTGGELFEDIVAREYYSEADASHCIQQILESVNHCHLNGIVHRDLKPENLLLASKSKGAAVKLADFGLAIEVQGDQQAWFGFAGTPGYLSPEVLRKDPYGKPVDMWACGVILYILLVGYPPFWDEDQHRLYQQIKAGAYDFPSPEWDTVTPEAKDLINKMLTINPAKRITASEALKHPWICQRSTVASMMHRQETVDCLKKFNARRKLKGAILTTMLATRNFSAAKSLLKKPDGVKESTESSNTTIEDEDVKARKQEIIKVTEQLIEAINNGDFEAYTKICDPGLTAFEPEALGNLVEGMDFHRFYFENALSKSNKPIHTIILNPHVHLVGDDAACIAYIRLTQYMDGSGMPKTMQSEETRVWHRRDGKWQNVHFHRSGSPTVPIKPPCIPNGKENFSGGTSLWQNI
# [8] = biological target: Calcium/calmodulin-dependent protein kinase type II subunit delta (Homo sapiens) (UniProt Q13557); settings: at 10 µM
# [9] = biological target: T1, Calcium/calmodulin-dependent protein kinase type IV (Homo sapiens) (UniProt Q16566); settings: at 1 µM
# T1 sequence (whole entry): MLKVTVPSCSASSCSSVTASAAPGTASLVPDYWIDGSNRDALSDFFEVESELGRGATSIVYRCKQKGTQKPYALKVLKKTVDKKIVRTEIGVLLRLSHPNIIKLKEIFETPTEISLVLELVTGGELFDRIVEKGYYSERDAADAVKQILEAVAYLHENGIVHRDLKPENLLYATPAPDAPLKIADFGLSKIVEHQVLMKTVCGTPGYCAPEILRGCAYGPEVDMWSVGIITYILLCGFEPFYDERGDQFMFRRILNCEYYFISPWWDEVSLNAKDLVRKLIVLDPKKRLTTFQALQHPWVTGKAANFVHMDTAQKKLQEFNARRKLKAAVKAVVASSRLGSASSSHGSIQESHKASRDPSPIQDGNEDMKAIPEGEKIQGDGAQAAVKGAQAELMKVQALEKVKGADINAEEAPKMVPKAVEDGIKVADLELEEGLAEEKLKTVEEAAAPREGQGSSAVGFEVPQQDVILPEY
# [10] = biological target: T1, Calcium/calmodulin-dependent protein kinase type IV (Homo sapiens); settings: at 10 µM
# Calcium/calmodulin-dependent protein kinase type 1 (Homo sapiens), sequence (Q14012 whole entry, looked up): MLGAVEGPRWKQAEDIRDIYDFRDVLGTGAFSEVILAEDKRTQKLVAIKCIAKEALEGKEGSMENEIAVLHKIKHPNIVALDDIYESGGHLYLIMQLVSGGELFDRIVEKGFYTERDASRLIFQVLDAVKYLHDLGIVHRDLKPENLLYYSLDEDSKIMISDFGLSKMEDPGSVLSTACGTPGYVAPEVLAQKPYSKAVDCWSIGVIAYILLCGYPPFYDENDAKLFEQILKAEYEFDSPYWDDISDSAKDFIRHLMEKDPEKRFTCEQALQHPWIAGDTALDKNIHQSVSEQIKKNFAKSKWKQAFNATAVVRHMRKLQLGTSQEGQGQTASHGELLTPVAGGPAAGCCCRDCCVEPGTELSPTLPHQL
Structure (SMILES),residual activity [1] [%],residual activity [2] [%],residual activity [3] [%],residual activity [4] [%],residual activity [5] [%],residual activity [6] [%],residual activity [7] [%],residual activity [8] [%],residual activity [9] [%],residual activity [10] [%]
O=C1c2ccccc2-[n+]2ccc3c([nH]c4ccccc43)c21,81,68,92,76,103,78,95,81,102,93
CC[n+]1c(/C=C/N(C)c2ccccc2)n(-c2ccccc2)c2ccc(-c3nc4ccccc4s3)cc21,107,26,93,38,113,99,109,78,124,95
Cc1cccc(-c2[nH]c(C(C)(C)C)nc2-c2ccc3c(c2)OCO3)n1,–,–,93,88,–,99,105,99,129,88
Cc1nc2cc3nc(-c4cccs4)cnc3cc2n1C,109,107,100,93,103,84,106,85,129,101
COc1cc2ncnc(Nc3ccc(O)c(Br)c3)c2cc1OC,104,61,73,62,68,18,79,28,122,67
O=C1Nc2ccc(Br)cc2/C1=C\c1cc2c([nH]1)CCCC2,105,–,72,69,20,16,18,20,135,–
O=C(Nc1cccc(Nc2nccc(Nc3cccc(C(F)(F)F)c3)n2)c1)C1CC1,86,31,100,38,76,12,66,19,84,62
CCN(CC)C(=O)c1ccc(Nc2nc(OCC3CCCCC3)c3nc[nH]c3n2)cc1,70,19,98,51,102,51,–,49,82,28
CN(C)c1ccc(/C=C2\C(=O)Nc3ccccc32)cc1,122,116,101,76,92,46,89,35,87,89
O=[N+]([O-])c1ccc(-c2nc(-c3ccc(F)cc3)c(-c3ccncc3)[nH]2)cc1,113,81,102,92,–,–,113,99,101,92
O=C1Nc2ccccc2/C1=C1/Nc2ccccc2/C1=N\OCCC(O)CO (configuration not stated),64,15,27,4,6,0,6,1,15,9
c1ccc(-c2n[nH]c3c2oc2ccccc23)cc1,115,136,87,36,81,25,79,22,–,90
Cc1cc(Nc2nc(-c3ccccc3)nc3ccccc23)n[nH]1,61,13,–,42,60,16,63,20,47,15
Cc1cc2ncc(-c3ccccc3)nc2cc1C,–,89,101,92,–,94,–,81,108,100
CC(=O)O/N=C1\C(=C2\C(=O)Nc3cc(Br)ccc32)Nc2ccccc21,82,50,79,27,23,4,17,4,100,90
CC#CC(=O)Nc1cc2c(Nc3ccc(F)c(Cl)c3)ncnc2cn1,98,80,91,84,108,93,107,97,121,87
CCN(CC)CCCCN1c2ccccc2Oc2ccc(Cl)cc21,107,89,106,93,111,97,112,112,126,118
N#CCCc1ccc2c(c1)-c1[nH]c3ccc([N+](=O)[O-])cc3c1CC(=O)N2,–,–,54,32,6,1,10,3,–,–
COc1ccc(OC)c2c(=S)c3ccccc3[nH]c12,96,77,92,54,90,54,95,62,100,84

Structure (SMILES),residual activity [1] [%],residual activity [2] [%],residual activity [3] [%],residual activity [4] [%],residual activity [5] [%],residual activity [6] [%],residual activity [7] [%],residual activity [8] [%],residual activity [9] [%],residual activity [10] [%]
COc1cc2ncc(-c3ccccc3)nc2cc1OC,–,–,100,82,–,78,–,80,–,60
O=C1NC(=O)c2c1c1c3ccccc3[nH]c1c1[nH]c3cc(Br)ccc3c21,89,70,92,66,18,21,15,18,103,99
O=c1c2ccccc2[nH]c(=S)n1CCN1CCC(=C(c2ccc(F)cc2)c2ccc(F)cc2)CC1,110,113,102,79,115,100,105,91,108,95
CO[C@H]1C[C@@H]2CC[C@@H](C)[C@@](O)(O2)C(=O)C(=O)N2CCCC[C@H]2C(=O)O[C@H]([C@H](C)C[C@@H]2CC[C@@H](O)[C@H](OC)C2)CC(=O)[C@H](C)/C=C(\C)[C@@H](O)[C@@H](OC)C(=O)[C@H](C)C[C@H](C)/C=C/C=C/C=C/1C,108,84,92,79,103,96,109,99,131,119
c1ccc(-c2n[nH]cc2-c2ccnc3ccccc23)nc1,–,83,96,68,94,69,96,80,139,78
Cc1cncc2cccc(S(=O)(=O)N3CCCN(C(=O)CN)C[C@H]3C)c12,97,63,76,49,95,64,98,60,91,22
N#CC(C#N)=C(N)/C(C#N)=C/c1ccc(O)cc1,–,–,96,90,116,95,–,–,–,–
COc1ccc(CNc2nc(N(CCO)CCO)nc3c2ncn3C(C)C)cc1,85,55,89,55,99,63,92,54,113,78
COc1cc2ncnc(Nc3ccc(NC(=O)c4ccccc4)cc3)c2cc1OC,99,41,102,94,–,–,108,91,–,95
Cc1ccc(NC2=CC(=O)c3sc(C)nc3C2=O)cc1,92,74,89,81,104,98,95,98,113,96
O=C1NC(=O)c2cc(Nc3ccc(F)cc3)c(Nc3ccc(F)cc3)cc21,109,71,85,50,111,102,110,88,119,66
O=Nc1c(-c2c(O)[nH]c3ccccc23)[nH]c2ccccc12,72,21,33,11,12,1,10,2,66,10
Oc1c2ccccc2c2c3c(cccc13)N=N2,77,32,–,–,37,8,43,8,73,24
COc1ccc(C(=O)Nc2sc3c(c2C(N)=O)CCCC3)cc1OC,102,75,83,73,86,66,86,66,107,85
Oc1ccc(Nc2nc(-c3ccc(Cl)cc3)cs2)cc1,94,53,98,92,98,89,102,98,102,114
c1ccc2c(-c3ccncc3)c[nH]c2c1,106,84,47,10,79,26,–,30,–,90
Ic1cccc(CSc2nnc(-c3ccncc3)o2)c1,97,79,75,55,85,74,73,65,106,100
C[C@@H](N)[C@H]1CC[C@H](C(=O)Nc2ccncc2)CC1,123,125,–,–,100,89,107,92,90,90
